Many of the other results were omitted from the sample, so hits are more common in it than they were.
HIV RNase H inh-1 – HIV-1 RT RNase H inhibitors, primary screen, biochemical, fluorescence | hit rate 1.9% among 65,000 | Gag-Pol polyprotein (Human immunodeficiency virus type 1 group M subtype B (isolate … | inhibition, % at 10 µM | AID 565, 2006 | RT-RNase H RNA/DNA duplex cleavage; in the data active = inhibition above about 50%
HIV RNase H inh-2 – HIV-1 RT RNase H inhibitors, retest, confirmation, biochemical. shares compounds with HIV RNase H inh-1. Recombinant RT RNase H, fluorescent RNA/DNA duplex cleavage. inhibition, % at 10 µM. hit rate 39% among 1,000; in the data active = inhibition above about 48%
An asterisk follows results filed as active.

SMILES	HIV RNase H inh-1	others
Cc1ccccc1CS(=O)(=O)Cc1ccc(C(=O)NCc2cccnc2)o1	-7
COc1ccc(NC(=O)c2oc3ccccc3c2NC(=O)c2ccco2)c(OC)c1	8
CC(=O)/C=C(\C)NCCNc1c(F)c(F)c(CO)c(F)c1F	3
COn1c(SC2CCCCC2)nc2ccccc2c1=O	-9
COc1ccc(-n2cnnc2SCC(=O)c2ccc(S(=O)(=O)N3CCOCC3)cc2)cc1	3
Cc1cc(NC(=O)Cn2nnc3sc4c(c3c2=O)CCC(C(C)(C)C)C4)no1 (configuration not stated)	-3
COc1ccc(C2C=C(c3ccc(Br)s3)Nc3ncnn32)cc1OC (configuration not stated)	-31
COc1ccc(S(=O)(=O)N2CCCC(C(=O)NCc3ccccn3)C2)cc1 (configuration not stated)	-10
CCCCOc1ncnc2c1[nH]c1ccc(F)cc12	-6
COc1ccc2cc3cc(C(=O)Nc4ccccc4N4CCN(C)CC4)oc3nc2c1	-9
Cn1c(C(=O)OCC(=O)NCCc2ccccc2)cc2sccc21	6
Cc1ccccc1-c1nc(CN2CCC(C(=O)NCCCN3CC(C)CC(C)C3)CC2)c(C)o1 (configuration not stated)	7
COc1ccc(Cc2nc(-c3ccc(-n4cccc4)cc3)no2)cc1OC	-53
CN(C)c1nc2n(c(=O)n1)C(C#N)CS2 (configuration not stated)	1
COc1ccc(NC(=O)C2=C(C)C(=O)OC23CCC(C)CC3)c(OC)c1 (configuration not stated)	2
Cc1ccc2c(c1)cc(CN(Cc1ccccc1)C(=O)N(C)C)c1nnnn12	-14
CC(C)OCCCNC(=O)c1cc2c(s1)CS(=O)(=O)C2	-6
Cc1[nH]nc2c1C(c1ccoc1)C(C#N)=C(N)O2 (configuration not stated)	2
COc1cccc(/C=N/n2c(C)c3c(C)nnc(C)c3c2C)c1O	10
CCOC(=O)c1cnn(-c2nc3sc4c(c3c(=O)[nH]2)CCCC4)c1N	-2
COc1ccc(Cn2nnnc2C(c2cc3cc(C)ccc3[nH]c2=O)N2CCOCC2)cc1 (configuration not stated)	-18
CCOC(=O)c1ccc(N=Cc2nc(-c3ccccc3)oc2OC(C)=O)cc1	75*	HIV RNase H inh-2=1
O=C1CN(C(=O)COc2ccccc2)CCN1	-11
COC(=O)/C=c1/sc2nc3ccccc3n2c1=O	-3
CCN(CC)Cc1c[nH]c2c(C(=O)OC)cccc12	-9
SMILES	HIV RNase H inh-1	others
CCOc1ccc(-c2nn3c(-c4ccccc4)nnc3s2)cc1	87*	HIV RNase H inh-2=17
Cc1nnc2sc(-c3ccncc3)nn12	-7
O=c1c2[nH]c3ccc(F)cc3c2ncn1CCN1CCN(Cc2ccccc2)CC1	-32
Cc1cccc(-c2nnc3n2N=C(c2ccc(Br)cc2)CS3)c1	40
COc1ccc(C)cc1-n1nnnc1SCc1cc(=O)n2cc(C)ccc2n1	-56
O=C(CSc1nnc(-c2ccco2)n1CC1CCCO1)c1ccc(F)cc1 (configuration not stated)	-20
CCn1c(SCC(=O)Nc2cc(OC)ccc2OC)nnc1C1CCCCC1	4
CCOC(=O)CCc1nc2ccccc2[nH]c1=O	-23
O=C(Nc1ccc2nc(-c3ccc(Br)o3)[nH]c2c1)c1cccs1	71*	HIV RNase H inh-2=2
Cc1cc(C)cc(NC(=O)C2CCN(S(=O)(=O)c3c(C)n[nH]c3C)CC2)c1	-8
Cc1nc(C)c(C(=O)Nc2ccccc2-c2ccccc2)o1	1
O=C(Cn1c(=O)oc2cc(S(=O)(=O)N3CCCC3)ccc21)Nc1ccc(C(F)(F)F)cc1	40
O=C(Nc1nc2ccccc2n1Cc1ccccc1)c1ccco1	-86
CCOC(=O)C1CCCN(C(=O)c2ccc(OCC)cc2)C1 (configuration not stated)	-7
Cc1ccc(NC(=O)c2ccc(OC(=O)c3ccco3)cc2)cc1	25
COc1cc(-c2nn3c(-c4ccccc4)nnc3s2)cc(OC)c1OC	-6
Oc1ccc(C=Nc2ccc3ncccc3c2)c(O)c1	53*	HIV RNase H inh-2=43
CCCCOC(=O)C1Cc2ccccc2C(=O)O1 (configuration not stated)	-20
CCOC(=O)c1cnc(SCC(=O)Nc2sc(C)c(C)c2C#N)nc1N	63*	HIV RNase H inh-2=16
CCOc1cc(C(=O)N2CCN(c3ccc(C(C)=O)cc3)CC2)cc(OCC)c1OCC	6
CCOC(=O)N1CCN(Cc2nc3c(c(=O)[nH]c(=O)n3C)n2Cc2cc(C)ccc2C)CC1	-2
CC(=O)Oc1c(S(=O)(=O)c2ccc(C)cc2)c(C)nn1-c1ccccc1	0
CCn1cc(C(=O)OCC(=O)Nc2ccc(S(=O)(=O)N3CCCC3)cc2)c(=O)c2ccc(C)nc21	-2
COC(=O)CSC1=C(C#N)C(c2ccc(C(C)C)cc2)CC(=O)N1 (configuration not stated)	-9
CCCCOc1ccc(C2C3CN(C(=O)OCC)CC=C3C(C#N)=C(N)C2(C#N)C#N)cc1OC (configuration not stated)	84*	HIV RNase H inh-2=-1
SMILES	HIV RNase H inh-1	others
CCOC(=O)c1cc(-c2nnc(SCC(=O)Nc3ccc(F)cc3)o2)c(C)nc1C	70*	HIV RNase H inh-2=2
O=C(CC(C(=O)N1CCc2ccccc21)n1ccnc1)N1CCc2ccccc2C1 (configuration not stated)	1
CCN(CC)c1ccc(C=Nc2ccc(C#N)cc2)c(O)c1	-17
Cc1nn(C)c(N)c1C(O)(c1nccn1C)C(F)(F)F (configuration not stated)	-2
COc1cccc(C2CC(=O)N3CN(c4ccccc4F)CSC3=C2C#N)c1 (configuration not stated)	76*	HIV RNase H inh-2=12
CCCCN(CCCC)CCCOC(=O)c1ccc(N)cc1	-2
COC(=O)c1cc(C(=O)OC)cc(S(=O)(=O)Nc2ccc(Cl)c(N)c2)c1	-3
Cn1c(=O)c2c(ncn2CC(O)CNc2ccc(Br)cc2)n(C)c1=O (configuration not stated)	-6
CCOC(=O)Cn1c(C)c(C#N)c2ccccc21	-12
Nc1nnc(CSCc2ccc(F)cc2)s1	74*	HIV RNase H inh-2=62*
Cc1cc(C)nc(NS(=O)(=O)c2ccc(NC(=O)CCCN3C(=O)c4ccccc4C3=O)cc2)n1	-10
c1csc(-c2nn3c(-c4ccncc4)nnc3s2)c1	-35
Cc1cc(C)cc(NC(=O)C2CCCN(c3nc(C)cc(C)n3)C2)c1 (configuration not stated)	70*	HIV RNase H inh-2=44
Cc1nc2cc(C(=O)N3CCC4(CC3)OCCO4)ccc2n1-c1cccc(F)c1	-15
O=C(CSc1nnc(-c2ccccn2)n1Cc1ccccc1)N1CCCC1	-2
O=C(NCc1ccco1)c1cc2cc3ccc(Cl)cc3nc2o1	66*	HIV RNase H inh-2=58*
CCc1ccc(N/C(SC)=C(/C#N)C(N)=O)cc1	-18
Cc1cc(C)c2oc(-c3ccc(Cl)c(NC(=O)c4ccc(C#N)cc4F)c3)nc2c1	90*	HIV RNase H inh-2=73*
O=C(O)/C=C/c1ccc(O)c(O)c1	74*	HIV RNase H inh-2=76*
COc1ccc(C(=O)c2ccc(OC)c(OC)c2)cc1OC	-37
S=C(c1ccc(N2CCCC2)cc1)N1CCCCC1	6
